# “And” between values parts separate entries of the source, which are not always exact repeats. Equal entries are not always repeated. The panel holds about 83,000 compounds, 20% with a hit somewhere; the sample as a whole holds those more often.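 How to read the values: 0–100, growth inhibition (40 = 60% inhibited); 0, no net growth; -100 to 0, cell death (-40 = 40% of starting cells died; -100 = all dead).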 The source made the active and inactive calls. How the source made its calls: active means growth percent below 10; inactive means the rest.
# System: MDA-MB-468 breast
# Test: NCI-60 one-dose screen, 48 h (100 = growth as untreated, 0 = no growth, -100 = all killed)
# Details: 10 µM unless noted
row,Structure (SMILES),growth
1,Nc1ccc(Cl)cn1,102% (inactive)
2,COC(=O)CCC1=C(CC(=O)OC)C(C)=N/C1=C\c1[nH]c(-c2ccc[nH]2)cc1OC,61.9% (inactive)
3,Clc1ccc(Cn2cc(-c3nc4ccc(Br)nc4n3Cc3ccc(Cl)cc3)c3cccnc32)cc1,60.7% (inactive)
4,Oc1ccccc1N=Cc1ccccc1,91% (inactive)
5,Cc1ccc(S(=O)(=O)Nc2ccc3cc([N+](=O)[O-])ccc3c2[N+](=O)[O-])cc1,54% (inactive) and 88.5% (inactive)
6,O=C(N/N=C/c1ccc([N+](=O)[O-])o1)c1ccc(O)cc1,12.8% (inactive)
7,CCN(CC)CCCCCCNc1cc(OC)c(Cl)c2cccnc12,32.1% (inactive)
8,NC(=O)c1ccccc1NC(=O)c1ccccc1Cl,125% (inactive)
9,Nc1cc(Cl)c(S(N)(=O)=O)cc1S(N)(=O)=O,99.3% (inactive)
10,Cc1ccc(-c2nc(C(Cl)Cl)nc3cc(C)nn23)cc1,-37.7% (active)
11,Cc1cc(C)c(O)c(C(=O)CC(Br)C(=O)O)c1 (stereo not given),74.9% (inactive)
12,NS(=O)(=O)c1ccc(N2Cc3cc(Cl)ccc3OC3=C2C(=O)N(CC2CCCCC2)C3=O)cc1,-81.1% (active)
13,CC(=O)Nc1ccc(Sc2ccc([N+](=O)[O-])o2)cc1,4.76% (active)
14,O=C1C=CC(=O)N1CO,117% (inactive)
15,CC/C=C1/C(=O)C=C[C@@H]1C/C=C\CCCC(=O)O,73.5% (inactive)
16,C#Cc1cccc(Nc2nc(C)nc3cc(NC(=O)CCl)ccc23)c1,-78.5% (active)
17,CC(=O)NCNC(C)=O,103% (inactive)
18,CC1(C)C(N)=Nc2cc(OCCCCN3Cc4ccccc4C3)c(OCC3CC3)cc21,42.2% (inactive)
19,O=C1/C(=C/c2cccc(F)c2)CN(C(=O)C(Cl)Cl)C/C1=C\c1cccc(F)c1,-47.4% (active)
20,C=CCN1C(=O)/C(=c2\sc3n(c2=O)C2C(NN=3)N(CC)C(=O)N2CC)c2ccccc21 (stereo not given),16.3% (inactive)

row,Structure (SMILES),growth
1,O=[N+]([O-])CC(c1ccccc1F)c1c[nH]c2ccccc12 (stereo not given),44% (inactive)
2,CC1=C[C@H]2c3c(c(O)c(O)c4oc5cc(O)ccc5c(=O)c34)[C@H](c3cc(O)c(O)c4oc5cc(O)ccc5c(=O)c34)[C@H]2C(C)(C)C1,34.3% (inactive)
3,O=c1[nH]c2cc(Cl)ccc2n1C1CCN(c2ccc3nnc(Cl)n3n2)CC1,85.3% (inactive)
4,O=C(CCCCCCNC(=O)C(O)(O)C(F)(F)F)Nc1nc2ccccc2s1,-12.8% (active)
5,C#C[C@]1(O)CC[C@H]2[C@@H]3CC=C4c5sc(-c6ccc(F)cn6)nc5CC[C@]4(C)[C@H]3CC[C@@]21C,43.4% (inactive)
6,CCC/C=C(/C(C)=O)C(=O)OCC,88.3% (inactive)
7,COc1cc(-c2nc3ccc(-c4nnc(SCC(=O)Nc5ccc(C(=O)/C=C/c6ccc(Cl)cc6)cc5)o4)cc3[nH]2)cc(OC)c1OC,93% (inactive)
8,CCCCNc1ccc(-c2ccc(NCCCC)cc2)cc1,29.9% (inactive)
9,CC(O)CN(CC(C)O)c1ccc2c(c1)Cc1cc([N+](=O)[O-])ccc1-2 (stereo not given),100% (inactive)
10,Cc1ccc(C(=O)N(CCCN)[C@@H](c2nc3cc(Cl)ccc3c(=O)n2Cc2ccccc2)C(C)C)cc1,-84.4% (active)
11,CC(=O)CCC(=O)OCc1cc(=O)c(O)co1,101% (inactive)
12,Oc1ccc(-c2nc3ccccc3s2)cc1CN(Cc1ccccn1)Cc1ccccn1,13.6% (inactive)
13,CCOC(=O)c1c(C)nc2c(c1N)/C(=C/c1cccs1)C(=O)N2Cc1ccccc1,47.6% (inactive)
14,Cc1ccc(-c2csc(NC(=O)CSc3nc(N)cc(N)n3)n2)cc1,11.6% (inactive)
15,S=c1[nH]cccc1-c1nnc2n1Nc1nc3ccccc3cc1CS2,102% (inactive)
16,CCOC(=O)c1cn2ncnc(Oc3ccc(NC(=O)NCCN4CCN(C)CC4)c(Cl)c3)c2c1C,45.4% (inactive)
17,C=CCc1c(O)c(C(=O)/C=C/c2ccccc2)c(OC)c2ccoc12,6.58% (active)
18,IP(CCCCCCCCCCSc1n(Cc2ccc3ccccc3c2)c(-c2ccccc2)c(-c2ccccc2)[n+]1Cc1ccc2ccccc2c1)(c1ccccc1)(c1ccccc1)c1ccccc1,-75.3% (active)
19,CN(C)CC(O)c1ccc(/C=C/c2ccc(Cl)cc2)cc1 (stereo not given),-84.4% (active)
20,CN(C)c1ccc(C(=N)c2ccc(N(C)C)cc2)cc1,-45.5% (active) and -18.9% (active)
